High-throughput results: PubChem, National Center for Advancing Translational Sciences (NCATS)
Compounds with a hit are over-represented: about 21% of the library has one in this group of screens.
D3 ag: activates the human D3 dopamine receptor; AID 652048; D3R DiscoveRx beta-arrestin cells, luminescence, 90 min; max activation, %; P35462; actives 0.58% (n = 410,000); in the data active = max activation above about 30%; note: 0% is about no effect
Target sequence (P35462 whole entry, looked up): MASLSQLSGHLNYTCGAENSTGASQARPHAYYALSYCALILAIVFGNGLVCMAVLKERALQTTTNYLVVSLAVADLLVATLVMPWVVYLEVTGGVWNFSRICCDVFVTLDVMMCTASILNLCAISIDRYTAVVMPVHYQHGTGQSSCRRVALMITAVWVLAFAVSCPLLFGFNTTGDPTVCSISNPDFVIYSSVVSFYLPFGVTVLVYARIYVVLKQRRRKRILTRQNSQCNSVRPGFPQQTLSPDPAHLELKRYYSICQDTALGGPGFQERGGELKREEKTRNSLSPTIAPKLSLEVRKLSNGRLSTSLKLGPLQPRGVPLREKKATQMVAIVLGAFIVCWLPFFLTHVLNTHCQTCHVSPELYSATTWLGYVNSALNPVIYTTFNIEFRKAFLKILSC
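Cells at 1500/well, incubated overnight, then treated with pinned compounds (dopamine as control) for 90 min at 37 degrees C. DiscoveRx reagent added for 30 - 60 minutes at room temperature; luminescence read.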
IL-1B inflam inh: blocks inflammasome-driven IL-1 beta release. activity change, % at 57.5 µM. actives 4.7% (n = 360,000). THP-1 LPS/ATP IL-1B secretion, AlphaLISA, 16 h; hits give low values; in the data active = activity change below about -50%; inconclusive = mostly about -30% to -49%; note: % is set by controls: 0 for no effect and ±100 for the full control effect
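THP-1 cells pretreated 1 hr with compounds (up to 57.5 uM final), then stimulated with LPS (250 ng/mL final) plus ATP (1.25 mM final); secreted IL-1B measured by AlphaLISA after 16 hr, decreased signal indicating inhibition.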
DT40 TDP1 no CPT: qHTS for Inhibitors of human tyrosyl-DNA phosphodiesterase 1 (TDP1): qHTS in cells in absence of CPT; AID 686978, 2013; DT40 Tdp1-/- hTDP1 cells, no CPT, ATP luminescence, 48 h; actives 15% (n = 420,000); Potency, µM (doses to about 46.2 µM), without a hit: at the top dose activity change, negative = growth inhibition, hits mostly inhibitors; note: potency is the fitted concentration of half-maximal effect; % is set by controls: 0 for no effect and ±100 for the full control effect; nearly all actives have a fitted effect of over 55% in size
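No-CPT arm: Tdp1-/-;hTDP1 DT40 cells (400/well) plus compounds, incubated ≥48 hr at 37 °C. Readout CellTiter-Glo luminescence.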
D3 antag: blocks the human D3 dopamine receptor; P35462; AID 652054; D3R cells, DiscoveRx beta-arrestin luminescence, antagonist mode; hits give low values; max response, negative = inhibition, %; actives 2.5% (n = 360,000); in the data active = max response below about -50%; inconclusive = no clear call, values can overlap the other calls; note: % is set by controls: 0 for no effect and ±100 for the full control effect
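Cells expressing the human receptor were seeded at 1500 cells/well, incubated overnight at 37 degrees C in 5% CO2, then exposed to library compounds with dopamine controls for 90 minutes at 37 degrees C before luminescent detection.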
TDP1 cell CPT: growth inhibition of DT40 Tdp1-/-;hTDP1 cells with camptothecin (screen for TDP1 inhibitors); chicken DT40 Tdp1-/-;hTDP1 cells + 20 nM CPT, ATP luminescence, 48 h; actives 12% (n = 420,000); Potency, µM (doses to about 46.2 µM), for inactives: at the top dose activity change, negative = growth inhibition, hits mostly inhibitors; AID 686979; note: potency is the fitted concentration of half-maximal effect; % is set by controls: 0 for no effect and ±100 for the full control effect; nearly all actives have a fitted effect of over 55% in size
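Chicken DT40 Tdp1-/- cells complemented with human TDP1, 400 cells/well, exposed to compounds plus 20 nM camptothecin for at least 48 h at 37 C; viability read as ATP content by CellTiter-Glo luminescence.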
ClpP mod: qHTS Assay for Activators of ClpP; actives 1.9% (n = 340,000); purified B. subtilis ClpP, FRET peptide cleavage, 20 min; Potency, µM (doses to about 57.5 µM), inactives show top-dose activity change, negative = active; active = well fitted falling curve with a large enough effect; inconclusive = small, poorly fitted or top-dose-only effect; inactive = no such curve, though single readings can be large or run the other way; note: potency is the fitted concentration of half-maximal effect; the source files actives as falling curves though it sought activators and does not explain the sign; nearly all actives have a fitted effect of over 65% in size
Target sequence (P80244 whole entry, looked up): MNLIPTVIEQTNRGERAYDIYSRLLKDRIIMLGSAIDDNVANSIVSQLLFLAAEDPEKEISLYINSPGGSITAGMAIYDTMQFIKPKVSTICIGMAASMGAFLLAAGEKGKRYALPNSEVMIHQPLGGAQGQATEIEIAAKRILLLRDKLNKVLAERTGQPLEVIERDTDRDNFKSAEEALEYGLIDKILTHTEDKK
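FRET quenching reversal measured ClpP activation: 10 microg/mL B. subtilis ClpP at pH 8 with the FRET-FV decapeptide, read at 430 nm after 320 nm excitation. The 20-min minus 0-min signal was scaled between DMSO/no-enzyme wells and ADEP (5.8 microM final).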
Active calls of the source: *; ? = inconclusive; . = no result given; [ ] = another dose, or the depositor's remark. Unless noted, calls come from the whole dose curve; as a rule, active = well fitted inhibition curve with a large enough effect; inconclusive = small, poorly fitted or top-dose-only effect; inactive = flat fitted curve, though single readings scatter.

SMILES	D3 ag	IL-1B inflam inh	DT40 TDP1 no CPT	D3 antag	TDP1 cell CPT	ClpP mod
COc1ccc2nc(C)cc(NCCN3CCOCC3)c2c1	-3	?	-20%	9	-3%	.
Brc1ccc(-c2nnc(-c3cccc(Br)c3)o2)cc1	3	18	-21%	-3	-4%	-11%
Cc1ccccc1-n1c(C)cc(/C=C(\C#N)C(=O)NCC2CCCO2)c1C (centres undefined)	-6	-9	12µM*	-20	?	-7%
CCOC(=O)C1(CC2CC2)CCN(Cc2cn[nH]c2-c2ccccc2)CC1	4	0	13%	4	-13%	0%
CCOC(=O)c1sc2nc(CSc3ccccc3)nc(N3CCCN(C)CC3)c2c1C	-4	?	?	-62*	26µM*	-9%
CSc1ccc(OC2(C)CCN(Cc3ccc4c(c3)OCCO4)C2)cc1 (centres undefined)	-14	-11	?	?	26µM*	-5%
COc1cc(CCC(=O)N2CCN(S(=O)(=O)c3ccc(C)c(C)c3)CC2)cc(OC)c1OC	-2	-7	-23%	-13	?	0%
O=C(Cn1ncc2c3ccccc3n(Cc3ccccc3)c2c1=O)Nc1ccccc1C(F)(F)F	6	.	?	.	?	-5%
CCCn1c(=NC(=O)CS(=O)(=O)c2ccccc2)sc2cc(S(C)(=O)=O)ccc21	14	-1	-2%	9	3%	-2%
COC[C@H]1CCCN1[C@H]1CS(=O)(=O)N[C@@H]1COCc1ccccc1	7	-12	1%	6	2%	-2%
CCOc1ccc(-n2c(SCC(=O)Nc3ccc(F)cc3)nc3c([nH]c4ccccc43)c2=O)cc1	-8	.	?	.	?	-8%
Cc1ccc(C)c(NC(=O)c2ccccc2NS(=O)(=O)c2cc([N+](=O)[O-])ccc2C)c1	1	?	4.1µM*	-1	3.3µM*	-1%
CCOC(=O)C1=CCN(S(=O)(=O)c2ccccc2C)C1c1ccc(Cl)c(Cl)c1 (centres undefined)	-8	4	?	?	?	1%
CCC(C)c1ccc(NC(=S)NCc2cccnc2)cc1 (centres undefined)	3	0	7.3µM*	13	?	-1%
O=C(NCCCN1CCCCCC1)c1ccc2c(c1)sc1nc(-c3ccccc3)cn12	4	.	3.7µM*	.	6.5µM*	-29%
CCOc1ccc(CNC(=O)c2ccc3c(Cl)c4c(nc3c2)CCCC4)cc1	-7	.	-68%	.	21µM*	-14%
Cc1ccc(-c2ccc(CN3C(C)C(=O)N(Cc4cn(Cc5ccco5)nn4)CCS3(=O)=O)cc2)cc1 (centres undefined)	5	-10	?	27	?	-3%
CCCCCCCC(=O)NC(Nc1ccc(S(N)(=O)=O)cc1)C(Cl)(Cl)Cl (centres undefined)	-2	-21	21µM*	14	?	2%
Cc1ccc(C(=O)C2CCN(CC(=O)NCc3ccc(F)cc3)CC2)cc1	-29	-6	-7%	-93*	?	2%
CC(C)c1nc(SCC(=O)c2c[nH]c3ccccc23)n[nH]1	-41	6	-16%	-61*	?	.
O=C(NCCC1=CCCCC1)C1CCN(C(=O)N2CCOc3ccccc32)CC1	2	.	?	.	?	-4%
Cc1ccc(N(C(=O)c2ccccc2Cl)C2=NC(C)CS2)c(C)c1 (centres undefined)	0	41	18µM*	-10	?	0%
COc1ccc(N2CCN(Cc3cc(=O)oc4cc(C)c(Cl)cc34)CC2)cc1	0	0	-23%	0	?	-1%
CCOC(=O)CCCCCC(=O)Nc1ccc2c(c1)C(=O)N([C@@H](C)CO)C[C@H](C)[C@H](CN(C)C(=O)c1ccccc1)OCCCC[C@H](C)O2	0	-10	?	-4	-10%	0%
Cc1cc(C)nc(Nc2ccccc2Cl)n1	-15	8	-6%	-70*	-4%	1%
SMILES	D3 ag	IL-1B inflam inh	DT40 TDP1 no CPT	D3 antag	TDP1 cell CPT	ClpP mod
Cc1ccc(/C=N/NC(=O)c2cc3c(ccc4ccccc43)o2)o1	2	-61*	?	27	?	3%
COc1ccc(-c2cn3nc(N4CCC(C(=O)Nc5ccc(C)cc5)CC4)sc3n2)cc1	-1	.	21µM*	.	?	1%
CCCCOCCCNc1ncnc2c1[nH]c1ccccc12	-28	-95*	2.3µM*	-11	2.1µM*	28µM*
CC1(C(=O)Nc2cccc3c2CCCC3)CCN1C(=O)Cc1ccccc1Cl (centres undefined)	0	-22	?	6	?	-2%
CC(C)C1(C)NC(c2ccc3c(c2)OCO3)=CC(c2ccccc2O)N1 (centres undefined)	.	.	13µM*	.	?	-11%
NC(=O)c1ccccc1OCC(=O)N1CCCc2ccccc21	1	48	?	6	?	.
CCOc1ccc2oc(=O)cc(CN3CCN(C(=O)c4cccc(Cl)c4)CC3)c2c1	-21	.	?	.	-30%	-17%
COC(=O)C1=CN(c2ccc(OC)cc2OC)C(N)=C(C#N)C1c1ccc(OC)cc1 (centres undefined)	-2	-6	21µM*	-21	?	86%
CCCc1cc(NCc2ccccn2)n2c(nc3ccccc32)c1C#N	-1	-10	18µM*	13	?	0%
C[C@@H](C1[C@@H](O)CC2C3C=CC4C[C@@H](O)CC[C@]4(C)[C@H]3CC[C@@]21C)[C@@H]1CCCCN1 (some centres undefined)	.	.	1.2µM*	.	1.6µM*	.
Cc1cccc(C)c1NC(=O)NCc1ccco1	-3	2	-7%	0	-8%	3%
O=C(/C(=C/c1ccc(Cl)cc1)c1nc2ccccc2[nH]1)c1cccs1	-14	-112*	4.1µM*	-65*	2.9µM*	-5%
CC1=Nc2ccccc2/C1=C(/C)c1c(C)[nH]c2ccccc12	.	.	?	.	-2%	-1%
CCC(C)NC(=O)CSc1nnc(-c2ccc(OC)c(OC)c2)c(-c2ccc(OC)c(OC)c2)n1 (centres undefined)	-1	-8	?	12	1%	-2%
CC(C)N(Cc1ccccc1)C(=O)Cn1ncc2c([nH]c3ccccc32)c1=O	2	.	?	.	-13%	?
CC(=O)c1ccc(NS(=O)(=O)c2ccc(Br)s2)cc1	-6	.	8%	.	-7%	-7%
Cc1nc(N2CCCCC2C)c2c(C)c(C(=O)Nc3cccc(C(F)(F)F)c3)sc2n1 (centres undefined)	15	-73*	?	54	?	.
O=C(NC1CC1)c1ccc(Cn2c(SCc3ccc(F)cc3)nc3cccnc32)cc1	-7	.	-29%	.	-30%	5%
